Consider 7 compounds from PubChem BioAssay (NCI).

This is part of a sample that, as a whole, favours compounds with a hit. Of some 83,000 tested, about 20% had one in any assay.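 Growth was measured after 48 h exposure to one concentration of compound in 96-well plates. Values under 10 count as active.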 The source made the active and inactive calls.

In this experiment the test system is KM12 colon. Description: NCI-60 one-dose screen, 48 h (100 = growth as untreated, 0 = no growth, -100 = all killed). The settings on record: 10 µM.
With `N=C1S/C(=C/c2ccc(-c3ccc4c(c3)C(=O)NC4=O)o2)C(=O)N1c1ccc(Br)cc1`, the growth is 46.4% (inactive).

For the compound `c1cnc2[nH]cc(-c3nc(-c4ccsc4)cs3)c2c1`, the growth is 88.9% (inactive).

As to `Clc1nc2ccc(Br)cc2cc1-c1nc2ccccc2[nH]1`, the growth was 90.7% (inactive).

`Nc1nc(Cl)nc2c1ncn2C1O[C@H](CO)[C@@H](O)[C@@H]1F` (some centres not stated): the growth is 51.4% (inactive).

As for `COc1ccc([C@H]2[C@H](C(=O)Nc3cccnc3)c3ccccc3C(=O)N2c2ccccc2)cc1`, the growth was 60.7% (inactive).

For `COc1ccc(/C=C2\CCCC3C2=Nc2ccccc2NC3c2ccc(OC)cc2)cc1` (configuration not stated), the growth was 27.5% (inactive).

Take `O=S(=O)(NCCCNc1nccc(-c2cn(-c3ccccc3)nc2-c2ccc(Cl)c(O)c2)n1)c1ccccc1`: the growth is 56.7% (inactive).
